Holding throughout (assay): log2 ratio of Biotin-Ahx-Ub-VS probe labelling (fragment/DMSO); higher = less target engagement (more negative = stronger competition), active = hit call of the paper (q ≤ 0.05, log2 ratio ≤ -1)
What all share (details): compound concentration: 200 uM; treatment time: 3 h

One experiment addresses T1, USP19 (UniProt O94966).
T1 sequence (whole entry): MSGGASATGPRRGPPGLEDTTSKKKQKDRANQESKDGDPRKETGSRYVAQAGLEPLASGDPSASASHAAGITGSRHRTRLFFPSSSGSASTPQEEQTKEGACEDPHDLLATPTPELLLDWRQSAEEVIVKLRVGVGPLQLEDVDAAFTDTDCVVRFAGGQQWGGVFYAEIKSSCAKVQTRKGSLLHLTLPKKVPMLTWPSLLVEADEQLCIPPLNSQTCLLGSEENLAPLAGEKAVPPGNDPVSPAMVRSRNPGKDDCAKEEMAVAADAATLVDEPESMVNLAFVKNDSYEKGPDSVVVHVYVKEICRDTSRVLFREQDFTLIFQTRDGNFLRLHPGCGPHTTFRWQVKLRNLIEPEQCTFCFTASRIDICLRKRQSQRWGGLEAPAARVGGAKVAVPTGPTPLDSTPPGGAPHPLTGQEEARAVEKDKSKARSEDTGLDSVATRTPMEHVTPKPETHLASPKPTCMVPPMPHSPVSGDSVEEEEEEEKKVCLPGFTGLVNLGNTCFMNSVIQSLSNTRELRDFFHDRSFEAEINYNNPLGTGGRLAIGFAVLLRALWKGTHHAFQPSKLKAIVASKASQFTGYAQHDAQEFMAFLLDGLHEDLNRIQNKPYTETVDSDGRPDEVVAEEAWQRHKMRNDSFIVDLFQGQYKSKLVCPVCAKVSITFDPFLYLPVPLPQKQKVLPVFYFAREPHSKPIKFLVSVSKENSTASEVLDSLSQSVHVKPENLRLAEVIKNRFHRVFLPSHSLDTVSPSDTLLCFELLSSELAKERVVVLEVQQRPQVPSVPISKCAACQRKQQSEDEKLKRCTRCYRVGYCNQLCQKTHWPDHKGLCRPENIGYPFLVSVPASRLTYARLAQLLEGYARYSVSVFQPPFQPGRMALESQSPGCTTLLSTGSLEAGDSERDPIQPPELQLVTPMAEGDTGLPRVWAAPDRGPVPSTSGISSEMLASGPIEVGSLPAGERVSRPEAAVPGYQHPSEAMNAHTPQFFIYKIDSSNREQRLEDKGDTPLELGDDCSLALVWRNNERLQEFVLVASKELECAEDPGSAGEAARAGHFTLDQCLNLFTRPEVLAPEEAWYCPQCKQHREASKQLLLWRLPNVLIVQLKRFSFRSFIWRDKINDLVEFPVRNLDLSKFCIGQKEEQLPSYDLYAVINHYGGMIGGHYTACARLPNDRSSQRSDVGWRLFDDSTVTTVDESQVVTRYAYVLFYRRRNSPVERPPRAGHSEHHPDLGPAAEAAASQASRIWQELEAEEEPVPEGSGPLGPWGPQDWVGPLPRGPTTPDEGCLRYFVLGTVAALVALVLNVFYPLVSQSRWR
In outline: (§1)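 Labelling with Biotin-Ahx-Ub-VS (0.5 µM final, 1 h) followed a 3 h triplicate treatment of HEK293T lysate (495 µg per sample, Tris/CHAPS/IGEPAL buffer with protease inhibitors) with fragment at 200 µM or vehicle. Labelled DUBs were NeutrAvidin-enriched, digested with LysC and trypsin, and run by diaPASEF LC-MS/MS. The values, average log2 fragment/vehicle ratios by unpaired t-test, come from global-median-normalised Spectronaut label-free quantities. Proteins with ≥2 unique peptides were used.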

The target in another experiment is T2, USP22 (UniProt Q9UPT9).
T2 sequence (whole entry): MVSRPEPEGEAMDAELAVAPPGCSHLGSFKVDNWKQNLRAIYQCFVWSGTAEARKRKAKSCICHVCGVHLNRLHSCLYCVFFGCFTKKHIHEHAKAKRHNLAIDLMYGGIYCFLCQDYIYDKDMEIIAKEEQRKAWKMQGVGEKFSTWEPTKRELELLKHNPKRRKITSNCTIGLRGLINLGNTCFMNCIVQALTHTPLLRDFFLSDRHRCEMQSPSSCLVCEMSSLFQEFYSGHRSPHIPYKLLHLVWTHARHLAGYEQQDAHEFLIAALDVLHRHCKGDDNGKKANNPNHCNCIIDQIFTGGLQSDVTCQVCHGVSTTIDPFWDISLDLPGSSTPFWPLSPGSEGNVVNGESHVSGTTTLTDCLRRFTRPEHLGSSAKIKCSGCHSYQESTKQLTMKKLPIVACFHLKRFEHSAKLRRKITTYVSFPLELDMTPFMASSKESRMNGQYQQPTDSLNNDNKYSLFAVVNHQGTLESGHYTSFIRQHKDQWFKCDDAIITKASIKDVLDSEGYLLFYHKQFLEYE
The method in brief: as §1

A further experiment concerns the target USP24 (UniProt Q9UPU5). In outline:
as §1

In a further experiment the target is T3, USP25 (UniProt Q9UHP3).
T3 sequence (whole entry): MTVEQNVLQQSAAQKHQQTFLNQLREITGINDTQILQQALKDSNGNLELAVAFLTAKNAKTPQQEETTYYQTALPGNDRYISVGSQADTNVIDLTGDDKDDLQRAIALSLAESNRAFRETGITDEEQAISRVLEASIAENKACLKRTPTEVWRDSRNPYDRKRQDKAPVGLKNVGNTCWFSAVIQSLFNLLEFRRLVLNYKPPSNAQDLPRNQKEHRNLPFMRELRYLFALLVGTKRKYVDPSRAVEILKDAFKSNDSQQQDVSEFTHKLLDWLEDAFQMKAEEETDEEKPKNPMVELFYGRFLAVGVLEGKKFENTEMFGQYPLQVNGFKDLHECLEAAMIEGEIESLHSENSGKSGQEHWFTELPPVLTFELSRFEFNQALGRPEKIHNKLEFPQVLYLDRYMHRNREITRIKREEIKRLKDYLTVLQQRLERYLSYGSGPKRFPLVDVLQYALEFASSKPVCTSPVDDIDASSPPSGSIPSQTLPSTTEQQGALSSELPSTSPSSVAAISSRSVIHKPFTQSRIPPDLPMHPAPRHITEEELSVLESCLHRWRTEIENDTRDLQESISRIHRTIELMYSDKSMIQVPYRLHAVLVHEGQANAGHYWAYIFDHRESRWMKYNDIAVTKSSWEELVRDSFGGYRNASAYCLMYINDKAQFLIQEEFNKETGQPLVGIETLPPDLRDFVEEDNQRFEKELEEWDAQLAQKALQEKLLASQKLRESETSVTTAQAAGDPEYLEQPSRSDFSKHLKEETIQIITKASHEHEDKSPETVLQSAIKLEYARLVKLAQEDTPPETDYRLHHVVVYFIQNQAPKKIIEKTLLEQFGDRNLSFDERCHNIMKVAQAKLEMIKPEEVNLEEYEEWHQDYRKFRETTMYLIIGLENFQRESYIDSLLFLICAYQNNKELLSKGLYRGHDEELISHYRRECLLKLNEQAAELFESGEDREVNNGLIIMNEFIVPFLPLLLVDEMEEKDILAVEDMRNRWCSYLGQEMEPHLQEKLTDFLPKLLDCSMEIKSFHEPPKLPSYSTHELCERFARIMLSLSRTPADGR
In outline: as §1

The target in another experiment is T4, USP28 (UniProt Q96RU2).
T4 sequence (whole entry): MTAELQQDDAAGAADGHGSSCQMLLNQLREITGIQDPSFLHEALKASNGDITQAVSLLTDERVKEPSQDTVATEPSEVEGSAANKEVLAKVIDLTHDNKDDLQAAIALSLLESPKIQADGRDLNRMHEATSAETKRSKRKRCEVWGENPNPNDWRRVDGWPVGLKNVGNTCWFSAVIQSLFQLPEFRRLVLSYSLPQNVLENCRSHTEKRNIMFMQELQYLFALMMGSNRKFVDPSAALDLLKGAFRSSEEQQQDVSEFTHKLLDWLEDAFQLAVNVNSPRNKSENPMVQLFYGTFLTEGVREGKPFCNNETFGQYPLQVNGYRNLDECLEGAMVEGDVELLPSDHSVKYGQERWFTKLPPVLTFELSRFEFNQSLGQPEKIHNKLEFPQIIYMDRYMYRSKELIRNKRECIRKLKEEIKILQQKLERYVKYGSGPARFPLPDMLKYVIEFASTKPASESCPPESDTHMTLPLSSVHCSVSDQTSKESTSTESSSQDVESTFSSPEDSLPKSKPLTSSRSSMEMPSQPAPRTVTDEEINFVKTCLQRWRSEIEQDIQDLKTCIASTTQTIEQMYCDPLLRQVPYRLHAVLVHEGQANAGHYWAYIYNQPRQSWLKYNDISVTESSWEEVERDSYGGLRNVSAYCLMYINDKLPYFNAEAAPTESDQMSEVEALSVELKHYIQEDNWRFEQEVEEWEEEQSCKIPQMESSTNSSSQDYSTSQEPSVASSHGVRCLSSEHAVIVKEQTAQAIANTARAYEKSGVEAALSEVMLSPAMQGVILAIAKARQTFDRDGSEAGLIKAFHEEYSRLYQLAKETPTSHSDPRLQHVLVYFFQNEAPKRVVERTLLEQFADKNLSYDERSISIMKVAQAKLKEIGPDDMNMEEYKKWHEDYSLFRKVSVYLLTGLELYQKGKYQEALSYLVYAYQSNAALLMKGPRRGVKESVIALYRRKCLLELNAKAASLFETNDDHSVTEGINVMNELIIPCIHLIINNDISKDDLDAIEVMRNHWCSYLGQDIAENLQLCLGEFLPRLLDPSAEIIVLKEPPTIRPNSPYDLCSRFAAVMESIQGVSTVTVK
The method in brief:
as §1

Values without a mark were called inactive.

Chain of USP24 (Q9UPU5 whole entry): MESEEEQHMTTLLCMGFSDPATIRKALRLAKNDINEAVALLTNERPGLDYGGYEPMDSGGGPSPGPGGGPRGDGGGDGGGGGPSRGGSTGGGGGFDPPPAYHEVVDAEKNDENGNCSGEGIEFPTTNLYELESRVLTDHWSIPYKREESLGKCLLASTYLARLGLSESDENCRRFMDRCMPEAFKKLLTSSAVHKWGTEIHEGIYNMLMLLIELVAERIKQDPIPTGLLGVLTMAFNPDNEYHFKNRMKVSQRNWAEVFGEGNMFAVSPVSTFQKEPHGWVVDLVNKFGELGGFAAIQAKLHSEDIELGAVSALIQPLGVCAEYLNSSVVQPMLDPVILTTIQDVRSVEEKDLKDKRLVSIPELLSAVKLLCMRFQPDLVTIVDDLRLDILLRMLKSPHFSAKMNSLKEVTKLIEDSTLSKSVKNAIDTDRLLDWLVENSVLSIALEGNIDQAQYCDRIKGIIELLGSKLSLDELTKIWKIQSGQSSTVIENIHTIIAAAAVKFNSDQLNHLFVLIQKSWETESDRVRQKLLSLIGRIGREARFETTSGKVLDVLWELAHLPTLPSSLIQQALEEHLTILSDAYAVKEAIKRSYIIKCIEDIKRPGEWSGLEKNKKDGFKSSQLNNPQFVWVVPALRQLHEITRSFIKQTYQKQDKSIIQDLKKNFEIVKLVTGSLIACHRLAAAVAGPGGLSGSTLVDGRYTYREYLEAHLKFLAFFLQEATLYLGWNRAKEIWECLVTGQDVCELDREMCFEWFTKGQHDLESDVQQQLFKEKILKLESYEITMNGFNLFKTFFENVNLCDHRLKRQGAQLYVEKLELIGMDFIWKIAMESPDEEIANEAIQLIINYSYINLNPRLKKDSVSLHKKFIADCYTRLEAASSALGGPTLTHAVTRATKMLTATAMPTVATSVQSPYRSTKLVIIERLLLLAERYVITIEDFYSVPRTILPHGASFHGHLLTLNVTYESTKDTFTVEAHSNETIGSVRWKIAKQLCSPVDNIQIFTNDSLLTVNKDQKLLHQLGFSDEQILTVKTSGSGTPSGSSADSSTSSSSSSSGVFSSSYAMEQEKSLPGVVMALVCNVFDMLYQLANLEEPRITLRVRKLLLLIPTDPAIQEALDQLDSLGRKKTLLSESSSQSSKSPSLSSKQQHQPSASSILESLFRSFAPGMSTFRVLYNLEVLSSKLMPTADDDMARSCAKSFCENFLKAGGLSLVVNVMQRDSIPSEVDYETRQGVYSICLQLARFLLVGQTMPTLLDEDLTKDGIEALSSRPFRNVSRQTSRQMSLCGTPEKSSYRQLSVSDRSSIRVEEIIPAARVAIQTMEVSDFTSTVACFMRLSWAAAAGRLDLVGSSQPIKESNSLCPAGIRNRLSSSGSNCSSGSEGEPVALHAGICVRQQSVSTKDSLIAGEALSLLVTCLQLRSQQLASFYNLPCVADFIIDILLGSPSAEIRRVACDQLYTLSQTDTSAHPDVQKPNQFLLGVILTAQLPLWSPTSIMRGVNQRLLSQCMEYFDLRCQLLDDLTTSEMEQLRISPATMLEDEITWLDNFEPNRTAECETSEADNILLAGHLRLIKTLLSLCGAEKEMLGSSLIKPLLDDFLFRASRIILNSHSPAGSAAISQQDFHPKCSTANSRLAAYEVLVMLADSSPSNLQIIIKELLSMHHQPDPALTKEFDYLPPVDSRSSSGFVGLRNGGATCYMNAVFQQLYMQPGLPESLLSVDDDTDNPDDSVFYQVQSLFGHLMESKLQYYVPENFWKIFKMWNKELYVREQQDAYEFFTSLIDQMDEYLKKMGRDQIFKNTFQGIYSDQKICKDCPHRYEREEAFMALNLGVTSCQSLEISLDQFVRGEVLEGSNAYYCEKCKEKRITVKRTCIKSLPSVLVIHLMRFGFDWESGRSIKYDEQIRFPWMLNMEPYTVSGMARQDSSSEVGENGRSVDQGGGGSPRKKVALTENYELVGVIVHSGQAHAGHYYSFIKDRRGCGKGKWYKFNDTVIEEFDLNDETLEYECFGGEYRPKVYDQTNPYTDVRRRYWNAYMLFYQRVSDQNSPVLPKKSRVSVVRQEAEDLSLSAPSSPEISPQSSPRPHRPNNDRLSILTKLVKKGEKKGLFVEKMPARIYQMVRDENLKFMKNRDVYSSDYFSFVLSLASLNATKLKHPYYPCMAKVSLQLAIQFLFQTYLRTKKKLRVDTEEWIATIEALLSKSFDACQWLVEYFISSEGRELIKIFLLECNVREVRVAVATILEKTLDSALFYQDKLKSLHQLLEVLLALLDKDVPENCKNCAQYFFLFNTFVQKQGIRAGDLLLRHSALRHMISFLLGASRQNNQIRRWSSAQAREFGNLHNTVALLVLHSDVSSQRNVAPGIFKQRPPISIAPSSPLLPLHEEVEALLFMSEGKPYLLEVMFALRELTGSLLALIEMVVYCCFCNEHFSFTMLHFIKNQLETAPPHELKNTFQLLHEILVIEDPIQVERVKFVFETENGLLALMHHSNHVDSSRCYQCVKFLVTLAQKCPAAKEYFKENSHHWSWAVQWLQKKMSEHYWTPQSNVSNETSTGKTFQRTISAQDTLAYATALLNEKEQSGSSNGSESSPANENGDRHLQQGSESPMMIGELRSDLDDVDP

Turning to `O=C(CCl)N1CCOC(c2cccc(F)c2)C1` (stereo not given), the “log2 ratio of Biotin-Ahx-Ub-VS probe labelling” value in the experiment with USP19 is -0.335; with USP22 it was -0.24; in the experiment with USP24, -1.13 (active); in the experiment with USP25, -0.541; with USP28, -0.953.

Values taken from the supplement of paper PMC11732987, “Enantioselective OTUD7B fragment discovery through chemoproteomics screening and high-throughput optimisation” (Communications Chemistry, 2025).
